In PubChem BioAssay (Tox21) one finds Potency data, which are given here for 40 molecules.

Inconclusive results are not listed. Where a call stands in place of a potency, no number is given. Activity calls are given as the source filed them. The call rests on the fitted dose curve; in most records, active means well fitted cell-killing curve with a large enough effect in the repeat runs; inconclusive means weak or mixed curves, or effect the other way; inactive means no such curve, though single readings can be large or run the other way.
Potency means the concentration at half of the fitted maximal effect.

A short description of this assay: qHTS assay to identify small molecule antagonists of the retinoid-related orphan receptor gamma (ROR-gamma) signaling pathway - cell viability counter screen (AID 1159520). Further: nearly all actives have a fitted effect of over 50% in size. The conditions noted are these: Tet-on RORgamma CHO cells viability, ATP luminescence, 16 h; series mostly up to 92.4 µM. From the text:
U.S. Tox21 Program National Center for Advancing Translational Sciences [NCATS] NIH Chemical Genomics Center [NCGC] U.S. Environmental Protection Agency [EPA] National Institutes of Environmental Health Sciences [NIEHS] National Toxicology Program [NTP] U.S. Food and Drug Administration [FDA] Tox21 Assay Overview: Nuclear steroid hormone receptors are involved in many biological processes including inflammatory responses, cell proliferation, and apoptosis. Environmental factors or compounds disrupting these nuclear receptor pathways and gene expression may promote susceptibility to immunotoxicants and autoimmune diseases. One important group of these expression factors are the retinoid-related orphan receptors. To assess compounds that may interfere with the retinoid-related orphan receptor gamma (ROR-gamma) transcription factor, a cell-based luciferase assay was used. The CHO cell-based assay utilizes a TET-inducible ROR expression factor and ROR response element-LUC reporter gene. Reporter gene activity was induced using Doxycycline Hyclate and measured after 16 hr incubation. Tet-on ROR gamma CHO cells were used to screen against the Tox21 10K compound library for cytotoxicity by measuring the viability of the cells based on the quantitation of the ATP.
Tox21 Assay Protocol Summary: Tet-on ROR gamma CHO cells were dispensed at 1,000 cells in 4 uL of culture medium per well into white wall/solid bottom 1536-well plates using a Multidrop Combi (Thermo Scientific, Waltham, MA) dispenser. Following incubation at 37 C and 5% CO2 for 4 hr, 23 nL of compounds dissolved in DMSO, positive controls or DMSO only were transferred by a Pintool station (Kalypsys, San Diego, CA) and after 2 hr incubation at 37 C, one ul of 1 uM (final concentration) of Doxycycline Hyclate was added to all the wells by using a Flying Reagent Dispenser (FRD) (Aurora Discovery, San Diego, CA). After 16 hr incubation at 37 C and 5% CO2, 5 uL of CellTiter-Glo reagent (Promega Corporation, Madison, WI) was added to each assay plate using FRD. After 30 min incubation at room temperature, luminescence was quantified on a ViewLux plate reader (Perkin Elmer, Waltham, MA).
A general note: Quantitative high-throughput screening tests each substance at several concentrations.
In the case of `Cc1ccc(Cl)cc1N`, the Potency result is “inactive”. The entry for `CC(=O)OCCC(C)CC(C)(C)C` (stereo not given) is “inactive”; for `CCCCCc1ccco1` it is “inactive”; for `CC(CO)(CO)C(=O)O` it is “inactive”. The value for `CCC(C)(C)C(=O)O` was “inactive”; that for `O=[N+]([O-])C1(Br)COCOC1` was 24.3 µM (active); that for `CCOC(=O)c1ccc(NC(=O)CN2CCCCC2)cc1` was “inactive”. The entry for `CCN(CC)CCOc1ccccc1C(=O)CCc1ccccc1` is “inactive”; for `COC1CCC=CO1` (stereo not given) it is “inactive”. As to `CC1CCCC(=O)C1=O` (stereo not given), the Potency entry was “inactive”. The entry for `CC(C)(C)C(O)/C=C/c1ccc2c(c1)OCO2` (stereo not given) is “inactive”; for `CCN(CC)c1ccc(C(=C2C=CC(=[N+](CC)CC)C=C2)c2ccc(S(=O)(=O)O)cc2S(=O)(=O)[O-])cc1` it is 8.63 µM (active); for `CCCOC(=O)c1c(Cl)c(Cl)c(Cl)c(Cl)c1C(=O)OCCC` it is “inactive”.

As to `CCN(CC)CCOC(=O)C(c1ccccc1)c1ccccc1`, the Potency result is “inactive”. The entry for `O=C(Nc1ccc(C(=O)O)c(O)c1)c1ccccc1` is “inactive”; for `CCC(=O)OCc1ccc(OC)cc1` it is “inactive”. On to `O=C1OC[C@H](Cc2cccc(O)c2)[C@H]1Cc1cccc(O)c1`, for which the Potency result is “inactive”. Turning to `O=C1NC(=O)c2cccc3cccc1c23`, the Potency result is “inactive”.

On to `Oc1ccc2c(c1)Cc1ccccc1-2`, for which the Potency entry was “inactive”.

As to `CCCCCCCCCCCCCOS(=O)(=O)O`, the Potency result was “inactive”. The value for `OCC(CO)n1cnc(-c2ccc(F)cc2)c1-c1ccnc(Oc2ccccc2)n1` was “inactive”; that for `CC[C@H]1OC(=O)[C@H](C)[C@@H](O[C@H]2C[C@@](C)(OC)[C@@H](O)[C@H](C)O2)[C@H](C)[C@@H](O[C@@H]2O[C@H](C)C[C@H](N(C)C)[C@H]2O)[C@](C)(O)C[C@@H](C)C(=O)[C@H](C)[C@@H](O)[C@]1(C)O` was “inactive”. The entry for `COc1ccc(-c2cc(C(F)F)nn2-c2ccc(S(N)(=O)=O)cc2)cc1F` is “inactive”; for `CC(C)Cc1ccc(CC(=O)O)cc1` it is “inactive”; for `CCN(CC)CC(=O)Nc1c(C)cccc1C(=O)OC` it is “inactive”. The entry for `O=C(O)CCC(=O)OC[C@@H](NC(=O)C(Cl)Cl)[C@H](O)c1ccc([N+](=O)[O-])cc1` is “inactive”; for `CC[C@H]1OC(=O)[C@H](C)[C@@H](O[C@H]2C[C@@](C)(OC)[C@@H](O)[C@H](C)O2)[C@H](C)[C@@H](O[C@@H]2O[C@H](C)C[C@H](N(C)C)[C@H]2O)[C@](C)(O)C[C@@H](C)CN(C)[C@H](C)[C@@H](O)[C@]1(C)O` it is “inactive”; for `Cc1c[nH]c2ccccc12` it is “inactive”. As for `CC(=O)Oc1cccc(O)c1`, the Potency entry was “inactive”. Take `COc1ccc2nc(S(=O)Cc3ncc(C)c(OC)c3C)[nH]c2c1` (stereo not given): the Potency entry was “inactive”.

With `CCCCCCOC(=O)CCCCC`, the Potency entry was “inactive”. The figure for `Cc1c(C2(c3cc(Br)c(O)c(Br)c3C)OS(=O)(=O)c3ccccc32)cc(Br)c(O)c1Br` is 3.74 µM (active). On to `CNC1CCCN(c2c(F)cc3c(=O)c(C(=O)O)cn(C4CC4)c3c2OC)C1` (stereo not given), for which the Potency entry was “inactive”. The entry for `CCO[Si](C)(CCCOCC1CO1)OCC` (stereo not given) is “inactive”. The entry for `CC(=O)OCCC1CCCCC1` is “inactive”; for `CC(=O)c1ccc[nH]1` it is “inactive”. The value for `NC(=O)CCCCC(N)=O` was “inactive”. Turning to `c1ccc(CNc2ncnc3c2ncn3C2CCCCO2)cc1` (stereo not given), the Potency entry is “inactive”.

For the molecule `ClC1=C(Cl)C1(Cl)Cl`, the Potency entry was “inactive”.

For the molecule `CCCCC(CC)COS(=O)(=O)O` (stereo not given), the Potency entry was “inactive”.
